# In the library only some 4.1% were active in any assay of this set; here they are far more common.
# GRIN3A LBD mod = NR3A (human) ligand-binding domain modulation | Tm shift relative to glycine control, % at 25 µM | 340,000 compounds, 2.5% hits | NR3A LBD differential scanning fluorimetry, Tm shift; 0% = protein alone, 100% = glycine-bound protein;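 active = melting temperature shift of at least 10% of the positive control shift, at one fixed dose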
# p-CIP stab down = compounds decreasing mouse p/CIP protein stability. AID 1984. 290,000 compounds, 0.01% hits. Q05BA5. decrease of EGFP signal, % at 10 µM. F442A p/CIP-EGFP cells, EGFP fluorescence, 16 h;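 active = EGFP signal decrease of at least 30% at 10 µM or well 3 SD below plate mean, unless failing retest; inactive = the rest, including hits failing retest or dose response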
# MPTP inh = blocks calcium-induced mitochondrial swelling; isolated mouse mitochondria, Ca2+ swelling absorbance, 30 min; inhibition, % at 10 µM; 360,000 compounds, 1.4% hits; AID 602449;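 active = inhibition of 50% or more, scaled per plate between neutral and stimulator controls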;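 note: 0% = DMSO wells given calcium and 100% = 1 mM EGTA wells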
# beta cell repl = inducers of beta-cell replication in MIN6 cells; MIN6 cells proliferation, ATPlite luminescence, 48 h; cells starved in 0.2% serum; 100% = growth in 10% serum; proliferation, % at 10 µM; 330,000 compounds, 0.29% hits; AID 2380;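 active = compounds whose signal lies at least 3.5 SD above the mean of all wells on their plate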;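 note: 0% = DMSO-treated cells in low-serum medium and 100% = 10% serum control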
# FAS-TE inh = inhibitors of human fatty acid synthase thioesterase domain. P49327. recombinant FAS-TE, OMFH fluorogenic substrate, fluorescence endpoint. inhibition, % at 15 µM. 360,000 compounds, 0.67% hits;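 active = compounds whose normalised, plate-corrected inhibition of enzyme fluorescence in the single-dose primary screen is 50% or more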;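 note: 0% = DMSO with enzyme and 100% = substrate without enzyme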
# An asterisk follows results filed as active; · = no result shown.
SMILES,GRIN3A LBD mod,p-CIP stab down,MPTP inh,beta cell repl,FAS-TE inh
CCOC(=O)c1c(Nc2ccc(Cl)cc2)sc(/C=C2\C=Nc3ccccc32)c1O,-4.2,-15.6,5.1,-4.3,-9.5
O=C(N/N=C/c1ccc(O)cc1)c1csc2ccccc12,22.9*,-19.7,-0.1,-3.2,1.9
C=CCN(CC=C)Cc1cc(=O)oc2cc(C)c(Cl)cc12,·,·,1.3,·,19.4
Cc1cnc(CNc2nc3cc(-c4ccccc4C)sc3c(=O)n2C)cn1,·,·,0.1,·,9.9
Cc1cc(C)cc(NC(=O)C(=O)NCCc2c[nH]c3ccccc23)c1,-2.3,-13.9,3.8,-1.6,17.9
CC(=O)CC1N(S(=O)(=O)c2ccc(C)cc2)c2ccccc2N1S(=O)(=O)c1ccc(C)cc1,·,·,0.8,·,·
N#Cc1ccc(S(=O)(=O)N2CCc3[nH]c4ccc(F)cc4c3C2)cc1,11.1*,2.0,3.7,3.0,13.3
CCOc1ccc(Br)cc1S(=O)(=O)Nc1ccc(C(=O)Nc2ccc(C)cc2)cc1,17.6*,-0.7,-3.6,0.0,7.2
Cc1cccc(NC(=O)c2ccc(N3CCOCC3)c([N+](=O)[O-])c2)n1,-1.5,-16.6,1.4,-3.1,-0.1
O=C(Cc1ccccc1)NC(CSSCC(NC(=O)Cc1ccccc1)C(=O)O)C(=O)O (stereo not given),36.1*,·,-0.6,·,-9.1
O=c1[nH]c2cc([N+](=O)[O-])ccc2c2ccc([N+](=O)[O-])cc12,12.6*,·,0.0,·,10.7
OCCNc1ncnc2c1ncn2[C@H]1CN(Cc2ccc3c(c2)OCO3)C[C@@H](CO)O1,·,·,-1.3,·,-3.8
CCCOc1ccc(C(=O)NNC(=S)NC(=O)c2cc(-c3ccccc3)nc3ccccc23)cc1,18.4*,-9.3,30.0,-4.9,13.2
COc1cccc(-c2noc(-c3cccnc3)n2)c1,1.4,0.0,0.3,1.2,-3.8
CCC(CC)c1nn2c(N)c(/C=C3\C=Nc4ccccc43)c(=O)nc2s1,11.1*,-9.8,12.2,-2.7,-3.8
O=C(N/N=C\c1c(O)ccc2ccccc12)c1ccc(O)cc1,40.8*,-5.5,3.5,-5.4,21.1
O=C(Nc1ccc(-c2csc(Nc3ccc(Cl)cc3)n2)cc1)c1cc([N+](=O)[O-])cc(C(F)(F)F)c1,20.0*,6.4,1.5,-7.8,34.6
Cc1cc(C)nc(NS(=O)(=O)c2ccc(NC(=O)c3cc(-c4ccccc4)nc4ccccc34)cc2)n1,19.0*,5.3,-2.7,-3.1,10.0
C/C(=N/NS(=O)(=O)c1ccc(C)cc1C)c1c[nH]c2ccccc12,11.2*,-8.4,2.0,-2.4,5.0
O=C(CN1c2ccccc2Sc2ccccc21)NNC(=O)Nc1cccc(Cl)c1,18.4*,6.5,38.4,-3.9,11.4
CCc1cc(C(=O)Nc2cc(Cl)ccc2N2CCN(C)CC2)sc1C,11.2*,·,19.9,-5.5,4.2
CC(C)(C)c1cc(NCCCn2ccnc2)n2ncc(-c3ccc(Cl)cc3)c2n1,19.6*,4.1,2.7,-6.7,17.0
O=[N+]([O-])c1ccc(/C=N/N/C(=N/c2ccccn2)c2ccccn2)cc1,-0.1,7.8,-0.6,-0.8,8.0
CC(C)N(C)CCOC(=O)c1ccccc1Br,-3.8,-3.5,14.8,-2.5,-6.6
CCNC(=O)c1ccc(CSc2nc3ccccc3s2)cc1,32.6*,-15.9,3.4,-2.3,3.5
SMILES,GRIN3A LBD mod,p-CIP stab down,MPTP inh,beta cell repl,FAS-TE inh
O=C(/C=C\c1ccco1)Nc1nc(-c2ccc3ccccc3c2)cs1,24.6*,-20.4,3.9,-2.4,17.6
CCCCn1c(O)c(/C=C2\C=NN=C2c2ccccc2)sc1=S,25.6*,4.0,13.3,0.0,-48.9
COc1ccc(N/C=C/C(=O)c2ccc(C)cc2)c([N+](=O)[O-])c1,20.4*,·,0.2,-2.7,1.9
CC[C@]12c3[nH]c4ccccc4c3CCN1C(=O)C(CC(=O)NCCN1CCOCC1)C[C@@H]2C(=O)N1CCN(C(=O)c2ccco2)CC1 (stereo not given in full),1.2,·,-1.7,1.0,-4.3
CCN(C[C@H]1N[C@@](CC)(C(=O)OC)[C@H]2C(=O)N(C)C(=O)[C@@H]12)C(=O)C1CCCCC1,0.9,·,0.1,-0.8,-10.4
Cc1ccc(S(=O)(=O)Nc2ccc(NC(=O)Nc3ccc(F)cc3F)cc2)cc1,28.9*,-4.3,41.9,-4.5,12.6
C[C@@]12CCC3[C@@](CCC4[C@@]3(C)CCC[C@@]4(C)C(=O)N3CCOCC3)(CC1=O)C2 (stereo not given in full),-3.7,·,-1.4,2.4,-8.5
O=C1/C(=C/c2ccc(O)c(O)c2)Oc2cc(O)ccc21,15.1*,-242.7,0.1,-0.6,-1.7
COc1ccc(OCC(=O)Nc2ccc(N3CCN(C(=O)c4ccccc4C)CC3)cc2)cc1,17.6*,5.4,-0.6,-1.2,2.0
CCCc1cc(C(N)=S)ccn1,11.5*,3.1,2.0,2.4,-3.7
COc1cc2c(cc1OC)C(COc1ccc(F)cc1)N(C(C)=O)CC2 (stereo not given),0.0,-3.6,-1.6,-0.8,-3.8
Oc1ccccc1C1Nc2cccc3cccc(c23)N1,11.5*,-5.1,2.8,-3.5,3.6
O=C(Nc1ccc(Cl)cc1Cl)NC1CCCC1,0.5,-7.5,1.6,-2.7,-7.8
C=C(C)C(O)CC/C(C)=C/Cc1c(O)ccc(C(=O)/C=C/c2ccc(O)cc2)c1O (stereo not given),14.8*,·,2.9,-6.2,8.3
Cc1cc(C(=O)Nn2c(C)nc3ccccc3c2=O)ccc1[N+](=O)[O-],-0.6,10.0,-0.4,2.4,-7.8
CCC(=O)Oc1c(C(=O)CC)cc2c(C)cc(=O)oc2c1C,-0.1,-2.0,0.1,0.0,0.8
CCOc1ccccc1NC(=O)c1cc(SC)ccc1Cl,-2.2,-4.3,0.2,2.3,21.6
O=C(N/N=C/c1cn(-c2cccs2)nc1-c1ccccc1)c1ccccc1Br,10.8*,-9.4,1.6,-5.9,31.1
CC(C)CNC(=O)Nc1ccc(F)c(Cl)c1,-1.1,-13.2,36.5,1.8,-6.8
COC(=O)NC(NC(=S)Nc1cccc(C)c1)C(Cl)(Cl)Cl (stereo not given),-16.4,-18.1,0.7,-3.1,9.9
COc1ccc(NS(=O)(=O)c2ccc(NC(=O)CCNS(=O)(=O)c3ccc(C)cc3)cc2)cc1,10.0*,-10.9,3.2,-2.9,14.5
COc1ccc(-c2cc(C(=O)c3c(N)n(C)c(=O)n(C)c3=O)c3ccccc3n2)cc1OC,-0.8,-9.2,-0.1,1.0,-10.2
N#Cc1c(N2CCN(c3ccc([N+](=O)[O-])cc3)CC2)[n+](=O)c2ccc(Cl)cc2n1[O-],-3.0,·,-2.9,·,43.9
CC1=NNC(=O)C1CC(=O)N/N=C/c1ccc(C)o1 (stereo not given),18.3*,-6.4,2.5,-1.4,-2.1
COC(=O)c1ccc(CNC(=O)COC(=O)C2CCC(C(C)(C)C)CC2)cc1 (stereo not given),-31.1,-11.3,0.7,0.0,16.3
COC(=O)/C=C1\OCc2cc(OCc3ccccc3)ccc21,·,·,-2.9,·,·

# Source: PubChem (Sanford-Burnham Center for Chemical Genomics)
